Assay results published in PubChem BioAssay (Tox21).
Where “and” joins values, the source holds several entries; their conditions need not be identical. Equal entries are not always repeated. Results filed as inconclusive are left out. A call without a number means that no potency is given here. The source holds several records for some structures; these can differ, active in one and inactive in another. Calls of active or inactive are those of the source. Unless noted, calls come from the whole dose curve; as a rule, active = well fitted curve in the direction sought with a large enough effect in the repeat runs; inconclusive = weak or mixed curves; inactive = no such curve, though single readings can be large; an effect the other way counts as inactive or inconclusive.

Assays:
[1] = qHTS assay to identify small molecule agonists of the endoplasmic reticulum stress response signaling pathway - cell viability counter screen (AID 1159517; calls by dose curve; note: nearly all actives have a fitted effect of over 50% in size; note: potency is the fitted concentration of half-maximal effect)
Outline: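 Cytotoxicity of test compounds toward ESRE-bla HeLa cells was assessed after 5 hr exposure. The luminescent CellTiter-Glo signal was measured 30 min after reagent addition.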

[2] = qHTS assay to identify small molecule antagonists of the retinoid-related orphan receptor gamma (ROR-gamma) signaling pathway - cell viability counter screen (AID 1159520); note: nearly all actives have a fitted effect of over 50% in size; note: potency is the fitted concentration of half-maximal effect
Outline: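 Tet-on ROR gamma CHO cells (1,000/well) were plated 4 hr, given compounds in DMSO for 2 hr at 37 C, then induced with 1 uM final doxycycline for 16 hr. Viability was read as ATP by CellTiter-Glo luminescence after 30 min.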

[3] = target: Nuclear receptor ROR-gamma (Homo sapiens) (UniProt P51449); assay: qHTS assay to identify small molecule antagonists of the retinoid-related orphan receptor gamma (ROR-gamma) signaling pathway (AID 1159521; note: nearly all actives have a fitted effect of over 50% in size; note: potency is the fitted concentration of half-maximal effect)
Outline: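 Readout: ONE-Glo luciferase luminescence, 30 min at room temperature. System: Tet-on RORγ CHO, RORE-LUC. Sequence: compound 2 h, doxycycline 1 uM final, 16 h at 37 C.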

[4] = qHTS assay to identify small molecule agonists of the AP-1 signaling pathway - cell viability counter screen (AID 1159525; calls by dose curve; note: nearly all actives have a fitted effect of over 55% in size; note: potency is the fitted concentration of half-maximal effect)
Outline: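 Each titration point was normalised to DMSO and tetra n-octyl ammonium bromide controls. The read was Cell Titer Glo luminescence after 30 min at RT, following 5 h compound exposure of ME-180 AP-1-bla cells at 37 °C.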

[5] = qHTS assay to identify small molecule antagonists of the retinoid acid receptor (RAR) signaling pathway - cell viability counter screen (AID 1159551); note: nearly all actives have a fitted effect of over 35% in size
Outline: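 Viability of C3RL4 cells is quantified from ATP by luminescence after 6 h treatment at 37 C with compounds and 1 uM retinol.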

[6] = qHTS assay to identify small molecule antagonists of the retinoic acid receptor (RAR) signaling pathway (AID 1159552; note: nearly all actives have a fitted effect of over 50% in size; note: potency is the fitted concentration of half-maximal effect)
Outline: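 Overnight-plated C3RL4 reporter cells get compound, then retinol to 1 uM final; plates sit 6 hr at 37 C, 5% CO2. A luciferase reagent is added and light output recorded after 30 min at room temperature.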

[7] = qHTS assay to identify small molecule agonists of the retinoic acid receptor (RAR) signaling pathway (AID 1159553); note: potency is the fitted concentration of half-maximal effect
Outline: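 Compounds dissolved in DMSO were pinned onto C3RL4 cells seeded the previous day, and plates were held 6 hr at 37 C. RARE-driven luciferase output was then read by luminescence.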

[8] = qHTS assay to identify small molecule antagonists of the estrogen related receptor (ERR) signaling pathway - cell viability counter screen (AID 1224818);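 note: series mostly up to about 46 µM; viability measured after 17.5 h of compound exposure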
Outline: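 Cytotoxicity check run alongside the ERR antagonist screen: cells exposed to test compounds 17.5 h at 37 C, viability taken as CellTiter-Fluor fluorescence intensity.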

[9] = qHTS assay to identify small molecule antagonists of the estrogen related receptor (ERR) signaling pathway (AID 1224819)
Outline: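 ERR reporter cells were plated at 2,000 cells/well and left 6 h at 37 C/5% CO2 before pin-tool transfer of compounds in DMSO. After 18 h at 37 C, One-Glo was added and luminescence was read 30 min later at room temperature.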

[10] = qHTS assay to identify small molecule agonists of the estrogen related receptor (ERR) signaling pathway (AID 1224820)
Outline: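 Luminescence readout (One-Glo, 30 min RT) from NTP-supplied ERR cell line exposed to compounds for 18 h at 37 C. Cells seeded 2,000 per well and pre-incubated 6 h before pin-tool compound transfer.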

[11] = tested on: estrogen-related receptor alpha (ERRalpha) with PGC-1alpha coactivator, human; assay: qHTS assay to identify small molecule antagonists of the estrogen related receptor signaling pathway with the pleiotropic PPARgamma coactivator (PGC) (AID 1224821; calls by dose curve)
Outline: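 PGC/ERR reporter cells; 6 h pre-incubation 37 C/5% CO2; pin-tool compound in DMSO, 18 h 37 C; One-Glo added, 30 min RT; luminescence read. qHTS antagonist mode.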

[12] = qHTS assay to identify small molecule antagonists of the estrogen related receptor signaling pathway with the pleiotropic PPARgamma coactivator (PGC) cell viability counter screen (AID 1224822;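 note: series mostly up to about 46 µM; viability read after 17.5 h compound exposure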)
Outline: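 Viable cell signal (CellTiter-Fluor, 30 min, 37 C/5% CO2) was measured in PGC/ERR cells after a 17.5 h compound incubation.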

[13] = qHTS assay to identify small molecule agonists of the estrogen related receptor signaling pathway with the pleiotropic PPARgamma coactivator (PGC) (AID 1224823)
Outline: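 Luminescence readout (One-Glo, 30 min RT) from PGC/ERR cell line treated 18 h at 37 C with pin-tool-delivered DMSO compound solutions; cells plated 6 h before dosing. Quantitative HTS format.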

[14] = target: Luciferin 4-monooxygenase (Photinus pyralis) (UniProt P08659); assay: qHTS assay to identify small molecule inhibitors of firefly luciferase (AID 1224835); note: nearly all actives have a fitted effect of over 25% in size; note: potency is the fitted concentration of half-maximal effect
Outline: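 Quantitative HTS format; KM concentrations of both substrates. Purified P. pyralis FLuc activity quantified from luminescence images.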

[15] = qHTS assay to identify small molecule agonists of the RXR signaling pathway - cell viability counter screen (AID 1159529); note: nearly all actives have a fitted effect of over 50% in size; note: potency is the fitted concentration of half-maximal effect
Outline: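 Tox21 10K compounds were tested for cytotoxicity against GeneBLAzer RXR-alpha HEK 293T cells grown in 2% charcoal-stripped FBS. Exposure lasted 16 hr at 37 C, 5% CO2; viability read by CellTiter-Glo luminescence.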

[16] = qHTS assay to identify small molecule antagonists of the estrogen related receptor (ERR) signaling pathway from Tox21 library - cell viability counter screen (AID 1224834); note: nearly all actives have a fitted effect of over 30% in size; note: potency is the fitted concentration of half-maximal effect
Outline: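 In this quantitative HTS format, ERR cells receive compounds in DMSO and are incubated for 17.5 h at 37 C. Live-cell protease activity is then detected with CellTiter-Fluor.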

[17] = qHTS assay to identify small molecule agonists of the AP-1 signaling pathway (AID 1159526; calls by dose curve)
[18] = target: Retinoic acid receptor RXR-alpha (Homo sapiens) (UniProt P19793); assay: qHTS assay to identify small molecule agonists of the RXR signaling pathway (AID 1159527; calls by dose curve; note: nearly all actives have a fitted effect of over 35% in size)
Outline: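 Reporter activation is measured as beta-lactamase activity via FRET substrate cleavage (emission 460/530 nm) in HEK 293T cells expressing an RXR-alpha-driven bla construct, following 16 hr compound exposure at 37 C.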

Chain of Luciferin 4-monooxygenase (Photinus pyralis) (P08659 whole entry, looked up): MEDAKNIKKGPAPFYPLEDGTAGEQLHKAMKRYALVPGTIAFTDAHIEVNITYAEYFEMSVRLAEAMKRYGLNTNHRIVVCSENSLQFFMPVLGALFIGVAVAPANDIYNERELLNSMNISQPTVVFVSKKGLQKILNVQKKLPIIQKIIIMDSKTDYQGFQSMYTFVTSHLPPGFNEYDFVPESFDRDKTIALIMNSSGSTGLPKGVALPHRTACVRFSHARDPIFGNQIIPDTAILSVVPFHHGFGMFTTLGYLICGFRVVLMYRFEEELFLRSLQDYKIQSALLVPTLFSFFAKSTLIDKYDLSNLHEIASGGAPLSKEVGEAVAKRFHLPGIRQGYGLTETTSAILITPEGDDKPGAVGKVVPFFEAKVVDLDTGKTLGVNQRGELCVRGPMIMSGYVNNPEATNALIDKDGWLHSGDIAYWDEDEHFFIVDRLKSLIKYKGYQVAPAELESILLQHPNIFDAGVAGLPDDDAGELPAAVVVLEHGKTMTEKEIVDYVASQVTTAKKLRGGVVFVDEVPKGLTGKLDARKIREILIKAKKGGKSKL
Chain of Retinoic acid receptor RXR-alpha (Homo sapiens) (P19793 whole entry, looked up): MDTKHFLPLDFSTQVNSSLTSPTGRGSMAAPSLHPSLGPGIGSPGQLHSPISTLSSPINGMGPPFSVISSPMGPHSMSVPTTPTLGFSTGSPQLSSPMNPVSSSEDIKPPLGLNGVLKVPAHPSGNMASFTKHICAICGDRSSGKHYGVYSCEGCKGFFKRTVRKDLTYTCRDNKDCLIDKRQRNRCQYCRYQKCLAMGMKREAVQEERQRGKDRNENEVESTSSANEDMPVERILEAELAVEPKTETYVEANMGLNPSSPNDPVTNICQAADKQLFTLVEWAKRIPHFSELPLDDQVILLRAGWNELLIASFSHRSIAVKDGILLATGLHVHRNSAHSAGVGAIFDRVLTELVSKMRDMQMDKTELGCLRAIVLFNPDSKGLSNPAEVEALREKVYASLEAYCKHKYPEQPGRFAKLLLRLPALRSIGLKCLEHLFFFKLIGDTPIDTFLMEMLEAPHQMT

SMILES: O=[N+]([O-])c1c2ccccc2cc2ccccc12
- Potency [1]: inactive
- Potency [2]: inactive
- Potency [3]: inactive
- Potency [4]: inactive
- Potency [5]: inactive
- Potency [6]: inactive
- Potency [7]: 19.1 µM (active)
- outcome [8]: inactive
- Potency [9]: inactive
- outcome [10]: inactive
- Potency [11]: inactive
- Potency [12]: inactive
- outcome [13]: inactive
- Potency [14]: 31.3 µM (active)

SMILES: Clc1ccc(COC(Cn2ccnc2)c2ccc(Cl)cc2Cl)cc1 (stereo not drawn)
- Potency [1]: 61.4 µM (active)
- Potency [2]: 45.3 µM (active) and 60.9 µM (active)
- Potency [3]: 45.3 µM (active) and 30.5 µM (active) and 23.7 µM (active)
- Potency [4]: 54.7 µM (active) and 23.9 µM (active)
- Potency [15]: 32.3 µM (active) and 38.7 µM (active)
- Potency [6]: 50.8 µM (active) and 48.4 µM (active) and inactive
- Potency [16]: 45.3 µM (active) and 48.4 µM (active) and 26.6 µM (active)
- Potency [14]: inactive

SMILES: c1ccc2c(c1)OCC(C1=NCCN1)O2 (stereo not drawn)
- Potency [1]: inactive
- Potency [2]: inactive
- Potency [3]: 23.7 µM (active)
- Potency [4]: inactive
- Potency [17]: inactive
- Potency [12]: inactive
- Potency [16]: 21.1 µM (active)
- Potency [14]: inactive

SMILES: CC(C)(C)c1cc([N+](=O)[O-])cc(C(C)(C)C)c1O
- Potency [1]: inactive
- Potency [4]: inactive
- outcome [18]: inactive
- Potency [5]: inactive
- Potency [6]: 15.4 µM (active)
- Potency [16]: 13.7 µM (active)
- Potency [14]: inactive

SMILES: BrCBr
- Potency [1]: inactive
- Potency [2]: inactive
- Potency [4]: inactive
- Potency [17]: inactive
- outcome [18]: inactive
- Potency [15]: inactive
- Potency [5]: inactive
- Potency [16]: inactive
- Potency [14]: inactive

SMILES: O=C(Cl)c1ccc(Cl)cc1
- Potency [2]: inactive
- Potency [3]: inactive
- Potency [4]: inactive
- Potency [17]: inactive
- outcome [18]: inactive
- Potency [15]: inactive
- Potency [5]: inactive
- Potency [6]: inactive
- Potency [16]: inactive
- Potency [14]: inactive

SMILES: Cl/C=C\CCl
- Potency [2]: inactive
- Potency [3]: inactive
- Potency [4]: inactive
- Potency [17]: inactive
- outcome [18]: inactive
- Potency [15]: inactive
- Potency [5]: inactive
- Potency [6]: inactive
- Potency [16]: inactive
- Potency [14]: inactive

SMILES: COC[C@H](C)N(C(=O)CCl)c1c(C)csc1C
- Potency [2]: inactive
- Potency [3]: inactive
- Potency [4]: inactive
- Potency [17]: inactive
- outcome [18]: inactive
- Potency [15]: inactive
- Potency [5]: inactive
- Potency [16]: inactive
- Potency [14]: inactive

SMILES: CC(=O)c1ccc(-c2ccccc2)cc1
- Potency [2]: inactive
- Potency [3]: inactive
- Potency [4]: inactive
- Potency [17]: inactive
- outcome [18]: inactive
- Potency [15]: inactive
- Potency [5]: inactive
- Potency [6]: inactive
- Potency [16]: inactive
- Potency [14]: 31.7 µM (active)

SMILES: O=[N+]([O-])c1cc(Cl)ccc1Cl
- Potency [2]: inactive
- Potency [3]: inactive
- Potency [4]: inactive
- Potency [17]: inactive
- outcome [18]: inactive
- Potency [15]: inactive
- Potency [5]: inactive
- Potency [6]: inactive
- Potency [16]: inactive
- Potency [14]: inactive

SMILES: Clc1ccc(-c2ccc(Cl)c(Cl)c2Cl)c(Cl)c1Cl
- Potency [2]: inactive
- Potency [3]: inactive
- Potency [4]: inactive
- Potency [17]: inactive
- Potency [5]: inactive
- Potency [6]: inactive
- Potency [16]: inactive
- Potency [14]: inactive

SMILES: N#C/C=C/c1ccccc1
- Potency [2]: inactive
- Potency [3]: inactive
- Potency [4]: inactive
- Potency [17]: inactive
- outcome [18]: inactive
- Potency [15]: inactive
- Potency [5]: inactive
- Potency [6]: inactive
- Potency [16]: inactive
- Potency [14]: inactive

SMILES: CN(CCCC(=O)c1cccnc1)N=O
- Potency [2]: inactive
- Potency [3]: inactive
- Potency [4]: inactive
- Potency [17]: inactive
- outcome [18]: inactive
- Potency [15]: inactive
- Potency [5]: inactive
- Potency [16]: inactive
- Potency [14]: inactive

SMILES: CCc1ccccc1C
- Potency [2]: inactive
- Potency [3]: inactive
- Potency [4]: inactive
- Potency [17]: inactive
- outcome [18]: inactive
- Potency [15]: inactive
- Potency [5]: inactive
- Potency [6]: inactive
- Potency [16]: inactive
- Potency [14]: inactive

SMILES: CC(=[OH+])/C=C(/C)[O-].CC(=[OH+])/C=C(\C)[O-].CC(=[OH+])/C=C(\C)[O-].[Al]
- Potency [2]: inactive
- Potency [3]: inactive
- Potency [4]: inactive
- Potency [17]: inactive
- outcome [18]: inactive
- Potency [15]: inactive
- Potency [5]: inactive
- Potency [16]: inactive
- Potency [14]: 71 µM (active)

SMILES: COCC(=O)N(c1c(C)cccc1C)[C@H](C)C(=O)OC
- Potency [2]: inactive
- Potency [3]: inactive
- Potency [4]: inactive
- Potency [17]: inactive
- outcome [18]: inactive
- Potency [15]: inactive
- Potency [5]: inactive
- Potency [6]: inactive
- Potency [16]: inactive
- Potency [14]: inactive

SMILES: N#Cc1ccccc1N
- Potency [2]: inactive
- Potency [3]: inactive
- Potency [4]: inactive
- Potency [17]: inactive
- outcome [18]: inactive
- Potency [15]: inactive
- Potency [5]: inactive
- Potency [16]: inactive
- Potency [14]: inactive

SMILES: Cc1cc(Cl)ccc1O[C@H](C)C(=O)O
- Potency [2]: inactive
- Potency [3]: inactive
- Potency [4]: inactive
- Potency [17]: inactive
- outcome [18]: inactive
- Potency [15]: inactive
- Potency [5]: inactive
- Potency [16]: inactive
- Potency [14]: inactive

SMILES: O=C1NCN(c2ccccc2)C12CCN(CC1COc3ccccc3O1)CC2 (stereo not drawn)
- Potency [2]: inactive
- Potency [3]: inactive
- Potency [4]: inactive
- Potency [17]: inactive
- Potency [15]: 6.74 µM (active)
- Potency [5]: inactive
- Potency [6]: inactive
- outcome [8]: inactive
- outcome [10]: inactive
- outcome [13]: inactive
- Potency [14]: inactive

SMILES: CCOP(=S)(OCC)SCCS(=O)(=O)CC
- Potency [2]: inactive
- Potency [3]: inactive
- Potency [4]: inactive
- Potency [17]: inactive
- outcome [18]: inactive
- Potency [15]: inactive
- Potency [5]: inactive
- Potency [14]: inactive

SMILES: COc1ccc([N+](=O)[O-])cc1O
- Potency [2]: inactive
- Potency [3]: inactive
- Potency [4]: inactive
- Potency [17]: inactive
- outcome [18]: inactive
- Potency [15]: inactive
- Potency [5]: inactive
- Potency [6]: inactive
- Potency [16]: inactive
- Potency [14]: inactive
